From PubChem BioAssay
Active and inactive are the calls of the source.

Experiments:
[1] = binders of probe aFSTL3 on microarray, primary screen, stem cell growth factor project, biochemical, small-molecule microarray, fluorescence 635/667 (AID 1064); settings: higher = more signal;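 also: measures binding of the biotinylated anti-FSTL3 antibody to printed compounds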
[2] = binders from COS7 lysate, DM2A8 probe, primary screen, torsin A project, cell lysate, small-molecule microarray, fluorescence 635/667 (AID 1065); settings: higher = more signal, COS7 lysate expressing mutant human TOR1A
[3] = binders of probe aFGF2 on microarray, primary screen, stem cell growth factor project, biochemical, small-molecule microarray, fluorescence 635/667 (AID 1067); settings: higher = more signal;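 also: measures binding of biotinylated aFGF2 protein to printed compounds on slides; z-score merges feature fluorescence and signal-to-noise across triplicate slides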
[4] = binders of probe aFGF10 on microarray, primary screen, stem cell growth factor project, biochemical, small-molecule microarray, fluorescence 635/667 (AID 1071); settings: higher = more signal;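 also: score merges 667 nm spot intensity and signal to noise from triplicate slides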
[5] = molecular target: Neurogenic locus notch homolog protein 2 (Homo sapiens) (UniProt Q04721); test: Notch2 binders on small-molecule microarrays, primary screen, biochemical, small-molecule microarray, 635 nm fluorescence, stem cell growth factors (AID 1073); settings: Notch2 binding, higher = more signal
[6] = molecular target: Pro-neuregulin-1, membrane-bound isoform (Homo sapiens) (UniProt Q02297); test: NRG1 binders on small-molecule microarrays, primary screen, psychiatric disease protein project, biochemical, small-molecule microarray, fluorescence 635/667 (AID 1075); settings: NRG1 binding, 635 nm fluorescence, higher = more signal;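 also: score combines 667 nm spot fluorescence with signal to noise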
[7] = test system: Neuregulin-1 EGF-like domain; test: binders of neuregulin-1 EGF-like domain, primary screen, biochemical, small-molecule microarray, 635 nm fluorescence (AID 1081); settings: small-molecule microarray binding, higher = more signal;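 also: binding of the protein to compounds printed on small-molecule microarray slides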
[8] = FRG1 promoter luciferase signal modulators, primary screen, FRG1 inhibition for FSHD, cell-based, C2C12 myotubes, firefly/Renilla luciferase, luminescence (AID 1084); settings: higher = more signal, called active from +8 up or from −8 down
[9] = binders of probe aFST on microarray, primary screen, stem cell growth factor project, biochemical, small-molecule microarray, fluorescence 635/667 (AID 1086); settings: higher = more signal;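 also: score merges 667 nm fluorescence with signal-to-noise of each printed compound spot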
[10] = binders of probe aHhip on microarray, primary screen, stem cell growth factor project, biochemical, small-molecule microarray, fluorescence 635/667 (AID 1087); settings: higher = more signal;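 also: score merges spot fluorescence at 667nm with spot signal to noise ratio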
[11] = test system: PRMT1 (protein arginine N-methyltransferase 1); test: PRMT1 binders on small-molecule microarrays, primary screen, biochemical, small-molecule microarray, 635 nm fluorescence (AID 1088); settings: small-molecule microarray binding, higher = more signal;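 also: binding of Prmt1 protein to compounds spotted on small-molecule microarray slides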
[12] = yeast growth modulation, basal conditions, primary screen, YJM789 clinical isolate, OD600, 24 h (AID 1089);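 also: growth of clinical yeast isolate S. cerevisiae YJM 789 seeded 1000 cells per well; test concentration not given here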; settings: S. cerevisiae YJM789 growth, higher = more signal, called active from +8 up or from −8 down
[13] = fission yeast growth modulation, primary screen, strain 972, OD600, 24 h, no modulator (AID 1090);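 also: basal condition with compound alone and no growth modifier present; test concentration not given here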; settings: S. pombe 972 growth, higher = more signal, called active from +8 up or from −8 down
[14] = S. cerevisiae growth modulation with rapamycin, primary screen, strain BY4716, OD600, 96 h (AID 1091); settings: higher = more signal, called active from +8 up or from −8 down; also: test concentration not given here
[15] = molecular target: Torsin-1A-interacting protein 2 (Homo sapiens) (UniProt Q8NFQ8); test: LULL1 binders on small-molecule microarray, primary screen, cell lysate, human LULL1 lysate, 635/667 nm fluorescence (AID 1092); settings: hLULL1 lysate binding, 635 nm fluorescence, higher = more signal;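 also: probe is lysate of COS7 cells overexpressing human LULL1; score merges per-feature 667 nm fluorescence with signal-to-noise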
[16] = E. coli growth modulation, two-sided OD650, primary screen, E. coli filamentation project, strain DRC41, 24 h (AID 1093); settings: OD650, 24 h, higher = more signal, called active from +8 up or from −8 down;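 also: MC1000 strain lacking acrAB efflux and sulA so SOS filamentation is blocked; test concentration not given here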
[17] = small-molecule microarray binders of probe aLefty2, primary screen, biochemical, biotinylated probe, 635/667 nm fluorescence (AID 1094); settings: higher = more signal;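 also: score merges spot fluorescence near 667 nm with spot signal-to-noise ratio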
[18] = test system: Noggin (protein binding on small-molecule microarray); test: Noggin binders on small-molecule microarray, primary screen, biochemical, 635/667 nm fluorescence (AID 1095); settings: 635 nm fluorescence, higher = more signal;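 also: score merges 667 nm feature fluorescence with signal to noise over triplicate slides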
[19] = molecular target: Neurogenic locus notch homolog protein 3 (Homo sapiens) (UniProt Q9UM47); test: NOTCH3 binders on small-molecule microarray, primary screen, biochemical, 635/667 nm fluorescence (AID 1096); settings: NOTCH3 binding, 635 nm fluorescence, higher = more signal
[20] = small-molecule microarray binders of probe aEGFR, primary screen, biochemical, biotinylated probe, 635/667 nm fluorescence (AID 1097); settings: higher = more signal;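 also: probe is a biotinylated anti-EGFR antibody binding compounds printed on slides; score combines fluorescence near 667 nm and signal to noise of each spot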

Chain of Pro-neuregulin-1, membrane-bound isoform (Homo sapiens) (Q02297 whole entry, looked up, the tested form may be a part, canonical isoform): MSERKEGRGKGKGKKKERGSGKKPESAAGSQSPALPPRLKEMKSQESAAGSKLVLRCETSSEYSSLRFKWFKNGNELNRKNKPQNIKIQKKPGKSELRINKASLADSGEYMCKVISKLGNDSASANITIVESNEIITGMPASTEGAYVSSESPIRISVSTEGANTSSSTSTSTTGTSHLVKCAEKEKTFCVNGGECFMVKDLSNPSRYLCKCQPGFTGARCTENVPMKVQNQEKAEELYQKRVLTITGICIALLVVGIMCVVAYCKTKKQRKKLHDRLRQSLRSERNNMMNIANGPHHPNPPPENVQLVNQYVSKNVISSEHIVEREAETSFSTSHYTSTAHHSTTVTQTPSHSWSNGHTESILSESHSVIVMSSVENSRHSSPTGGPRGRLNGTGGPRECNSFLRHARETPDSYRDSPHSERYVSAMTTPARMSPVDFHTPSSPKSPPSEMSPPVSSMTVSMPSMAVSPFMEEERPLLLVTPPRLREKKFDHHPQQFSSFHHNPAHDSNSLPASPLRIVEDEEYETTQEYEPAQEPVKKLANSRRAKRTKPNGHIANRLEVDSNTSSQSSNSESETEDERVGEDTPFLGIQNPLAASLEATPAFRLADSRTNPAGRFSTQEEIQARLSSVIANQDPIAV
Chain of Neurogenic locus notch homolog protein 2 (Homo sapiens) (Q04721 whole entry, looked up, canonical isoform): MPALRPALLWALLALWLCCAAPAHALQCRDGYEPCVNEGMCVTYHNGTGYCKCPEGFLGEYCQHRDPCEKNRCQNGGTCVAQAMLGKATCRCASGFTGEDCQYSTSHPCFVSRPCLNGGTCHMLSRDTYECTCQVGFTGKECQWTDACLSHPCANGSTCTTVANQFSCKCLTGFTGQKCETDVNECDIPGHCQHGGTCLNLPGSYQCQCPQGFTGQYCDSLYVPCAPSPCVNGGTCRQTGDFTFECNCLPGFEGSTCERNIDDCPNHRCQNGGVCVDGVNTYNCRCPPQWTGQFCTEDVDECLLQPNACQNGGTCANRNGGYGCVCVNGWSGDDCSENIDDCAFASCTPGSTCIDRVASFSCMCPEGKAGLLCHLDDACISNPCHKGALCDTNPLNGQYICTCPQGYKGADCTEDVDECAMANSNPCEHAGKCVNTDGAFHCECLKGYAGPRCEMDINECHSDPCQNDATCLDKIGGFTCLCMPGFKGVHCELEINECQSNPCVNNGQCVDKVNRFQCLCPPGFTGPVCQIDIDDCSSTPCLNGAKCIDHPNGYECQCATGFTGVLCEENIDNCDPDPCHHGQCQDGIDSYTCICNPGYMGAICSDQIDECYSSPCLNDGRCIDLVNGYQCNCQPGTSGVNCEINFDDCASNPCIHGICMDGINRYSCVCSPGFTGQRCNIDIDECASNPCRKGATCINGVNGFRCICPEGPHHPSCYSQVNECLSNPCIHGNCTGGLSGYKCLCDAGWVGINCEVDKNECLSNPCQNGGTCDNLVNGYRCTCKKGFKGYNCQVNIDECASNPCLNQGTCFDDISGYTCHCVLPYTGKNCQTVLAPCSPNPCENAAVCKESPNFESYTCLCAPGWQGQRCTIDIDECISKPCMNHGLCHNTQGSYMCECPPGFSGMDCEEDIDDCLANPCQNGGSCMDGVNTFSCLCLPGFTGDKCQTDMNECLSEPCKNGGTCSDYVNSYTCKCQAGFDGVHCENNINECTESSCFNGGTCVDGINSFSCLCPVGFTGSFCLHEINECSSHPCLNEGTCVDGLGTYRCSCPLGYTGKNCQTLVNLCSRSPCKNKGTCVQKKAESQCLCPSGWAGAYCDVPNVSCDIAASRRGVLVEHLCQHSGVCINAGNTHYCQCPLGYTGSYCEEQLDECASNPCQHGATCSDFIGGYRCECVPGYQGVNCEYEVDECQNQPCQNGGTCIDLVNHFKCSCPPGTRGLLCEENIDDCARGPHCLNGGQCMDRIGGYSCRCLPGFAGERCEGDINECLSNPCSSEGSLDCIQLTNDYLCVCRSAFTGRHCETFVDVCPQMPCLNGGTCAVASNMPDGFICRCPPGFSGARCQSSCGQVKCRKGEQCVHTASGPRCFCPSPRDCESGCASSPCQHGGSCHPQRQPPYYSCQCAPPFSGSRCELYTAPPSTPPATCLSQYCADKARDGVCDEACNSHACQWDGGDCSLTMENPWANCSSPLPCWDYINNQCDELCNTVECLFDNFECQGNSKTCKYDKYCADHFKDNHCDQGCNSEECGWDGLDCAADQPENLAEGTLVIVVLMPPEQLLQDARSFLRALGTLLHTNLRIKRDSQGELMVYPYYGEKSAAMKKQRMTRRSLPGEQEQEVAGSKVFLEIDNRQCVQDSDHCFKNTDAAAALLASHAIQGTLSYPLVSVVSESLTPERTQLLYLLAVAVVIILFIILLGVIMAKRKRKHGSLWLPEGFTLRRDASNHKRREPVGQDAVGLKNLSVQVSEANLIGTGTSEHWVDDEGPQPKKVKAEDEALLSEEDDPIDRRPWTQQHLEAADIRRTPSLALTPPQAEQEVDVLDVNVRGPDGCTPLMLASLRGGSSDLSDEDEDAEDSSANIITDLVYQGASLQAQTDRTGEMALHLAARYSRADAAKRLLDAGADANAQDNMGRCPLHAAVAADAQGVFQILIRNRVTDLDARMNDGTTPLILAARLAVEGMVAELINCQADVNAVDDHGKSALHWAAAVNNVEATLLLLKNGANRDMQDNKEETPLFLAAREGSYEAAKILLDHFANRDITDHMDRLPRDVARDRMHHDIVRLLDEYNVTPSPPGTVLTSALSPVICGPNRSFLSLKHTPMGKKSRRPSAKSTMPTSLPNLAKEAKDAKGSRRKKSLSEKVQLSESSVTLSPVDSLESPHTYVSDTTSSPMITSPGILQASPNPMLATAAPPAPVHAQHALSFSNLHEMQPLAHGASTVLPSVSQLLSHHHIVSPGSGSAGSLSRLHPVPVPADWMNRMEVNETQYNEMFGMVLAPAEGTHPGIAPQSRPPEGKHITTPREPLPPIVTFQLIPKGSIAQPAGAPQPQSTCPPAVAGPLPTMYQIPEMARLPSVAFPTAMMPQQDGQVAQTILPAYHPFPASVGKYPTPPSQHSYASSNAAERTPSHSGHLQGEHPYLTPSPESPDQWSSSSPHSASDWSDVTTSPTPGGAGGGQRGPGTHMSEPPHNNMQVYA
Chain of Torsin-1A-interacting protein 2 (Homo sapiens) (Q8NFQ8 whole entry, looked up): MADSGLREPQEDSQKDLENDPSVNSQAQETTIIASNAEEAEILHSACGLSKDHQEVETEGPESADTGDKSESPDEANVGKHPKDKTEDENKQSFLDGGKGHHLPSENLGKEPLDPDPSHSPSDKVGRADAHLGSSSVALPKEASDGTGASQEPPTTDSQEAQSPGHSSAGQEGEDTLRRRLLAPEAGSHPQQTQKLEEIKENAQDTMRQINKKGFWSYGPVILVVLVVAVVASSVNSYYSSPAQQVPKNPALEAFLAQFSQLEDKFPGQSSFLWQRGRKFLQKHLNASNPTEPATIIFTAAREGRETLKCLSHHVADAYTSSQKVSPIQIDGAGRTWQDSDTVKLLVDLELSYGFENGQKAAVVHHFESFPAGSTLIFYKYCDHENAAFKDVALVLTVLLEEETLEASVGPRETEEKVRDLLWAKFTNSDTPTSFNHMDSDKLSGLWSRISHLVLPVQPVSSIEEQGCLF

SMILES | composite z-score [1] | composite z-score [2] | composite z-score [3] | composite z-score [4] | composite z-score [5] | composite z-score [6] | composite z-score [7] | z-score [8] | composite z-score [9] | composite z-score [10] | composite z-score [11] | z-score [12] | z-score [13] | z-score [14] | composite z-score [15] | z-score [16] | composite z-score [17] | composite z-score [18] | composite z-score [19] | composite z-score [20]
COc1cc2c(cc1O)C=[N+](Cc1sc3ccccc3c1Cl)CC2 | 0.172 | -0.0743 | -0.0999 | 0.1 | 1.06 | -0.102 | 1.48 | 0.432 (inactive) | -0.161 | 0.0178 | 0.286 | -1.02 (inactive) | -15.5 (active) | -1.31 (inactive) | -0.0121 | 0.461 (inactive) | 0.0216 | 0.346 | -0.119 | -0.126
COC(=O)[C@@]1(Cc2ccc(OC)cc2)[C@H]2c3cc(C(=O)N4CCCC4)n(CCc4c[nH]c5ccc(O)cc45)c3C[C@H]2CN1C(=O)c1ccccc1 | 0.77 | 0.0885 | 0.155 | 0.897 | 1.7 | 1.44 | 1.37 | 0.829 (inactive) | 1.46 | -0.374 | 0.66 | 0.277 (inactive) | 1.16 (inactive) | 0.687 (inactive) | 3.16 | 0.573 (inactive) | 0.379 | -0.0208 | 1.12 | 0.262
O=C1CS(=O)(=O)C(c2cccc([N+](=O)[O-])c2)N1c1ccccc1 (stereo not given) | 0.63 | 1.79 | 0.467 | 0.446 | 0.936 | 1.66 | 1.19 | -0.997 (inactive) | 0.822 | 1.56 | -0.0065 | -2.58 (inactive) | -2.56 (inactive) | -0.811 (inactive) | 1.85 | 0.672 (inactive) | 0.554 | 0.253 | 0.336 | 0.583
NCCCCCNC(=O)[C@@H]1C[C@@H]2C(=O)N[C@@H](CCCCN)C(=O)N2[C@@H]1c1ccc(O)cc1 | 0.266 | 0.726 | -0.0213 | 0.491 | 1.39 | 2.02 | 1.29 | 1.08 (inactive) | 0.865 | 0.23 | 1.53 | 1.83 (inactive) | 1.91 (inactive) | 3.76 (inactive) | 3.2 | -0.0616 (inactive) | 0.303 | 1.67 | 0.881 | 0.345
CCCC=C(CCC)[C@@H](NP(=O)(c1ccccc1)c1ccccc1)c1ccc(-c2ccccc2)cc1 | 0.0517 | 0.887 | 0.112 | 0.704 | 1.57 | 1.19 | 1.14 | -2.1 (inactive) | 1.14 | 0.172 | 1.54 | 1.09 (inactive) | 2.34 (inactive) | 1.84 (inactive) | 3.11 | -0.932 (inactive) | 0.123 | 0.649 | 1.12 | 0.0825
CCCCNC(=O)c1ccc(C#CC(C)(C)C)c(OC(C)=O)c1 | -0.769 | 0.212 | -0.132 | 0.572 | 1.04 | 0.158 | 0.865 | 4.66 (inactive) | 0.031 | -0.0994 | 1.45 | 0.0582 (inactive) | -5.49 (inactive) | -1 (inactive) | 0.503 | 1.05 (inactive) | -0.159 | 0.0904 | 1.1 | -0.127
CCCN1C(=O)[C@]2(Cc3ccccc31)N=C(c1ccc(OCCCO)cc1)O[C@@H]2c1ccccc1 | 0.552 | 0.176 | 0.0732 | -0.139 | 0.118 | 1.3 | 1.23 | -1.9 (inactive) | 0.311 | 0.22 | 1.55 | -1.49 (inactive) | -2.93 (inactive) | 1.44 (inactive) | 2.74 | -0.0411 (inactive) | -0.0391 | 1.66 | 1.03 | -0.139
CCCCC(CC)C(O)C1C=CC2C(=O)N(c3ccccc3)C(=O)C2N1Nc1ccc(C#N)cc1 (stereo not given) | 0.883 | 0.468 | 0.332 | 1 | 1.59 | 0.893 | 1.31 | -0.257 (inactive) | 1.66 | -0.183 | 1.54 | 0.491 (inactive) | 0.221 (inactive) | 1.85 (inactive) | 3.14 | 0.0307 (inactive) | 0.555 | 0.208 | 1.04 | 0.338
CCOC(=O)C[C@H]1[C@H](OC(=O)c2ccc(C(=O)c3ccccc3)cc2)[C@@H](NC(=O)c2ccc(-c3ccccc3)cc2)c2cc(OCCCO)ccc2N1C(=O)Cc1ccc(OC)cc1 | -0.258 | -0.0676 | -0.0364 | 0.034 | 0.618 | 0.486 | -0.228 | -0.111 (inactive) | 0.765 | 0.0976 | 0.845 | 0.233 (inactive) | 0.838 (inactive) | 0.876 (inactive) | 0.861 | 0.24 (inactive) | 0.259 | 0.601 | 0.378 | -0.0302
C=C(COC)C(=O)CC[C@@H](OC(C)=O)c1cccc(OCCO)c1 | -0.0369 | -0.489 | -0.085 | 0.243 | -0.0381 | -0.372 | 0.691 | -0.721 (inactive) | -0.204 | -0.249 | -0.352 | 1.01 (inactive) | -0.953 (inactive) | 0.962 (inactive) | -0.329 | 0.302 (inactive) | -0.116 | -0.0606 | -0.132 | -0.211
